# Test results as given in ChEMBL document CHEMBL3988442, “University of Dundee, Small-Polar-MMV Screening Library” (2021).
# Out of some 66,000 compounds screened, about 960 (1.5%) showed an effect of 50% or more. What follows is part of a selection rich in strong results, with near analogues and random picks from the rest.
# Test system: Trypanosoma brucei
# Assay: Trypanosoma brucei 72 hour study
# Format: functional, organism-based
# Set-up: scale not given: in the data most compounds retested in dose-response had high values
smiles,measurement,setting,value
CCC(C(=O)Nc1ccc2c(C)n[nH]c2c1)N1CCCC1=O (centres undefined),Percent Effect,"30 µM, 30.03 µM",6.301%
CCN1N=C(C(=O)N2CCCC(c3nc(C)cs3)C2)CCC1=O (centres undefined),Percent Effect,"30.3 µM, […]",-15.61%
same,Percent Effect,"10 mM, 10 mM as filed; unlikely as a test dose",-12.74%
O=C(C1CCOC1)N1CCN(CCn2cccn2)c2ncccc2C1.O=C(O)C(F)(F)F (centres undefined),Percent Effect,"30.3 µM, […]",-86.89%
O=C(O)C(F)(F)F.O=C(O)C(F)(F)F.O=C(O)C(F)(F)F.c1ccc(CO[C@H]2CO[C@@]3(CCCN(Cc4cccnc4)C3)C2)nc1,Percent Effect,"30 µM, 30.03 µM",-28.27%
CN1CCN(C(=O)c2cc3sccc3n2Cc2ccc(Cl)cc2)CC1,Percent Effect,"30.3 µM, […]",99.49%
CN1CCN(C(=O)c2cc3sccc3n2Cc2ccccc2Cl)CC1,Percent Effect,"30.3 µM, […]",25.89%
CN1CCN(C(=O)c2cc3sccc3n2Cc2ccccc2)CC1,Percent Effect,"30.3 µM, […]",20.51%
CC1CCCN(Cc2c(C3CC3)n(CC(=O)N(C)C)c3ncccc23)C1.Cl (centres undefined),Percent Effect,"30.3 µM, […]",-32.63%
N#CCCN(CC1CCCO1)C(=O)c1ccsc1 (centres undefined),Percent Effect,"30.3 µM, […]",16.66%
same,Percent Effect,"10 mM, 10 mM as filed; unlikely as a test dose",-43.52%
O=C(CN(CC(O)c1ccc(F)cc1)C1CC1)NCc1cccs1 (centres undefined),Percent Effect,"30 µM, 30.03 µM",-22.68%
Cc1cnn(CC2CCCCN2Cc2nc(C)c3ccccc3n2)c1 (centres undefined),Percent Effect,"30.3 µM, […]",-8.505%
same,Percent Effect,"10 mM, 10 mM as filed; unlikely as a test dose",-58.92%
Cc1nc(C)n(CC2CCCN2Cc2nc3ccccc3nc2C)n1 (centres undefined),Percent Effect,"30 µM, 30.03 µM",-3.332%
COc1c(C)cnc(CN2CCCC2c2noc(C3CC3)n2)c1C (centres undefined),Percent Effect,"30 µM, 30.03 µM",-15.93%
COc1ccc(CN2CCCC2Cn2nc(C)nc2C)cc1F (centres undefined),Percent Effect,"30 µM, 30.03 µM",13.69%
Cc1cc(CN2CCCC2c2noc(C3CC3)n2)c2ccccc2n1 (centres undefined),Percent Effect,"30 µM, 30.03 µM",8.829%
COc1ccc(C)cc1CN1CCCC1c1noc(C2CC2)n1 (centres undefined),Percent Effect,"30 µM, 30.03 µM",105.3%
COc1ccc(F)cc1CN1CCCC1Cn1nc(C)nc1C (centres undefined),Percent Effect,10 µM,-21.11%
Cc1nc(C)n(CC2CCCN2Cc2nc(C)c3ccccc3n2)n1 (centres undefined),Percent Effect,10 µM,-1.729%
same,Percent Effect,"30.3 µM, […]",68.42%
Cc1nc(CN2CCCC2Cn2cccn2)nc2ccccc12 (centres undefined),Percent Effect,"30 µM, 30.03 µM",-97.44%
Cc1nc(C)n(CC2CCCN2Cc2nc(N)c3ccccc3n2)n1 (centres undefined),Percent Effect,"30 µM, 30.03 µM",-26.66%
COc1ccc(C)cc1CN1CCCC1Cn1nc(C)nc1C (centres undefined),Percent Effect,"30 µM, 30.03 µM",103.3%
Cc1cnn(CC2CCCN2Cc2nc(C)c3ccccc3n2)c1 (centres undefined),Percent Effect,"30.3 µM, […]",99.14%
same,Percent Effect,"10 mM, 10 mM as filed; unlikely as a test dose",-68.59%
CC(C)CC(=O)N1CCC2(CC1)COCCN2Cc1ccc(F)cc1.O=C(O)C(F)(F)F,Percent Effect,"30 µM, 30.03 µM",17.24%
COc1ccc(C[C@H]2CNCC[C@@H]2OC)cc1.O=C(O)C(F)(F)F,Percent Effect,"30.3 µM, […]",-9.891%
C[C@@H]1CN(S(C)(=O)=O)C[C@]12CCN(Cc1cccnc1)C2=O.O=C(O)C(F)(F)F,Percent Effect,"30.3 µM, […]",-31.63%
Cc1cc(Cl)c(C)c(S(=O)(=O)N2CCN(Cc3ccncc3)CC2)c1Cl,Percent Effect,"30 µM, 30.03 µM",-52.63%
CNC(=O)[C@@H]1CN(C(=O)C2CCC2)C[C@H]1c1ccnc(N2CCCC2)n1.Cl,Percent Effect,"30.3 µM, […]",8.722%
Cn1cc(CCC(=O)N2C[C@@H]3CC[C@H](C2)N(Cc2ccccn2)C3)cn1,Percent Effect,"30.3 µM, […]",7.516%
CC(C)c1cc(NC(=O)CN2CCCC2c2noc(C(C)C)n2)on1 (centres undefined),Percent Effect,10 µM,-43.85%
same,Percent Effect,"30.3 µM, […]",0.3759%
CN(C(=O)NCc1ccncc1)C1CCCN(c2ccccc2)C1=O (centres undefined),Percent Effect,10 µM,-27.33%
COCCN1CCC2(CC1)CC(c1cccnc1)CO2.O=C(O)C(F)(F)F (centres undefined),Percent Effect,"30.3 µM, […]",-48.93%
Cc1c(C)n2c(SCC(=O)N3CCCCC3)nnc2[nH]c1=O,Percent Effect,"30.3 µM, […]",-16.73%
Cl.O=C1CC2(CCCNC2)C(=O)N1Cc1cccc(Cl)c1 (centres undefined),Percent Effect,"30.3 µM, […]",2.467%
CCC(C)NC(=O)Cn1c(Nc2cc(C)cc(C)c2)nc(C)cc1=O (centres undefined),Percent Effect,"30 µM, 30.03 µM",-43.03%
Cc1ccc(NCc2cncc3c2CCN(Cc2ccccn2)C3)nn1.Cl.Cl,Percent Effect,"30.3 µM, […]",-48.05%
O=C(O)C(F)(F)F.O=C([C@H]1CC[C@@H]2[C@@H](CCN2Cc2nccs2)O1)N1CCOCC1,Percent Effect,"30.3 µM, […]",-77.67%
NC[C@H]1CC[C@H](C(NC(=O)C2CC2)c2ccccn2)CC1 (some centres undefined),Percent Effect,"30.3 µM, […]",-27.22%
C/C(=C\c1ccccc1)CN1CCCC(c2nnc3n2CCNCC3)C1.Cl (centres undefined),Percent Effect,"30.3 µM, […]",-29.45%
O=C(O)C(F)(F)F.O=C(O)C(F)(F)F.O=C1CC(c2ccncc2)C2(CCN(Cc3ccc(F)cc3)CC2)N1 (centres undefined),Percent Effect,"30 µM, 30.03 µM",27.71%
Cc1ccc(CN2CCC[C@]3(C(=O)O)CN(CC4CC4)C[C@@H]3C2)s1.O=C(O)C(F)(F)F.O=C(O)C(F)(F)F,Percent Effect,"30.3 µM, […]",-73.23%
CCCn1c(C)c(CC(=O)NCCC(N)=O)c2c1CC(C)(C)CC2=O,Percent Effect,"30 µM, 30.03 µM",-41.08%
Cc1nc(NC(=O)c2ccc(-n3ncc(C#N)c3N)cc2)sc1C,Percent Effect,10 µM,-25.11%
Cc1cnn(CC2CCCN2Cc2nc(N)c3ccccc3n2)c1 (centres undefined),Percent Effect,"30.3 µM, […]",51.47%
same,Percent Effect,"10 mM, 10 mM as filed; unlikely as a test dose",-16.65%
Nc1nc(CN2CCCC2Cn2cncn2)nc2ccccc12 (centres undefined),Percent Effect,10 µM,-61.59%
Cc1cnn(CC2CCCCN2Cc2nc(N)c3ccccc3n2)c1 (centres undefined),Percent Effect,"30 µM, 30.03 µM",14.94%
COCCN1CCn2cc(CNC(=O)c3cnn(C)c3)nc2C1.O=C(O)C(F)(F)F,Percent Effect,"30 µM, 30.03 µM",-33.8%
CC(C)CN1C[C@H]2C[C@H](C(=O)NC3CCC3)[C@@H](C1)O2.O=C(O)C(F)(F)F,Percent Effect,"30.3 µM, […]",-44.07%
Cc1ccc(-c2cccc(N3CCC(NC4CCOCC4)CC3)c2)cc1,Percent Effect,"30 µM, 30.03 µM",8.614%
Clc1cccc(-c2cccc(N3CCC(NC4CCOCC4)CC3)c2)c1,Percent Effect,"30 µM, 30.03 µM",100.7%
COc1cccc(-c2cccc(N3CCC(N[C@@H]4CCOC4)CC3)c2)c1,Percent Effect,"30 µM, 30.03 µM",9.147%
COC(=O)c1ccc(CNCc2ccn(C)n2)cc1,Percent Effect,"30.3 µM, […]",-7.529%
O=C(O)C(F)(F)F.O=C(O)C(F)(F)F.O=C1CCC2(CCN(Cc3ccc(F)cc3)CC2)N1CCN1CCCC1,Percent Effect,"30.3 µM, […]",-27.18%
Cc1nccc(-c2cccc(NCC(=O)N3CCc4sccc4C3)c2)n1,Percent Effect,"30 µM, 30.03 µM",51.17%
Cc1nccc(-c2cccc(NCC(=O)N3CCCC(C)C3)c2)n1 (centres undefined),Percent Effect,"30.3 µM, […]",89.85%
Cc1nccc(-c2cccc(NCC(=O)N3CCOC(C)C3)c2)n1 (centres undefined),Percent Effect,"30.3 µM, […]",18.9%
Cc1nccc(-c2cccc(NCC(=O)N3CCNC(=O)C3)c2)n1,Percent Effect,"30.3 µM, […]",13.04%
Cc1nccc(-c2cccc(NCC(=O)N3CCOCC3)c2)n1,Percent Effect,"30.3 µM, […]",18.69%
Cc1nccc(-c2cccc(NCC(=O)N3CCCCCCC3)c2)n1,Percent Effect,"30 µM, 30.03 µM",-43.47%
COc1cc(CNCC2CN(C3CC3)CCO2)cc(OC)c1.Cl (centres undefined),Percent Effect,"30 µM, 30.03 µM",10.22%
CC(C)CN1CCN(C(=O)c2ccncc2F)Cc2cccnc21.O=C(O)C(F)(F)F.O=C(O)C(F)(F)F,Percent Effect,"30 µM, 30.03 µM",-15.43%
NC1C=C(C(F)(F)F)NC=C1c1ccc(Cl)cc1 (centres undefined),Percent Effect,"30.3 µM, […]",-11.05%
COc1cccc(N2CCC(CNc3cc(C)nc4ncnn34)C2)c1 (centres undefined),Percent Effect,"30.3 µM, […]",-742.4%
COc1cccc(CNCC2CCN(CC(C)O)CC2)c1OC (centres undefined),Percent Effect,10 µM,-41.05%
COc1ccccc1N1CCC(CNCc2cccc(O)c2)C1 (centres undefined),Percent Effect,"30 µM, 30.03 µM",-1.533%
COc1ccc(CNCC2CCN(c3ccccc3OC)C2)cc1O (centres undefined),Percent Effect,"30.3 µM, […]",47.62%
same,Percent Effect,"10 mM, 10 mM as filed; unlikely as a test dose",-24.56%
COc1cccc(N2CCC(CNCc3cccc(C#N)c3)C2)c1 (centres undefined),Percent Effect,"30.3 µM, […]",77.75%
same,Percent Effect,"10 mM, 10 mM as filed; unlikely as a test dose",-19.99%
COc1ccccc1N1CCC(CNCc2ccc(C#N)cc2)C1 (centres undefined),Percent Effect,"30.3 µM, […]",92.2%
same,Percent Effect,"10 mM, 10 mM as filed; unlikely as a test dose",66.86%
COc1cccc(N2CCC(CNC(=O)NCc3ccco3)C2)c1 (centres undefined),Percent Effect,"30 µM, 30.03 µM",0.1518%
COc1ccccc1N1CCC(CNCc2cccc(OC)c2OC)C1 (centres undefined),Percent Effect,"30 µM, 30.03 µM",106.6%
COc1ccccc1N1CCC(CNCc2cccc(C#N)c2)C1 (centres undefined),Percent Effect,"30 µM, 30.03 µM",38.86%
CC(=O)N1CCC(Nc2cc(F)ccc2OCC2CCCO2)CC1 (centres undefined),Percent Effect,10 µM,-21.13%
COCC1CN(Cc2ccc(C)s2)Cc2nnn(C)c21.O=C(O)C(F)(F)F (centres undefined),Percent Effect,"30.3 µM, […]",-30.47%
O=C1C(NCc2nnc3n2CCCC3)CCN1c1ccccc1F (centres undefined),Percent Effect,10 µM,0.3109%
CN1[C@@H](C(=O)NCC2CC2)C[C@H]2CN(Cc3cccc(C#N)c3)C[C@H]21.O=C(O)C(F)(F)F.O=C(O)C(F)(F)F,Percent Effect,"30.3 µM, […]",-35.21%
CCN(C)c1ncnc2c1CCN(Cc1ccncc1)CC2.O=C(O)C(F)(F)F.O=C(O)C(F)(F)F.O=C(O)C(F)(F)F,Percent Effect,"30 µM, 30.03 µM",14.6%
CC1c2ncc(COc3cccnc3)n2CCN1Cc1ccco1 (centres undefined),Percent Effect,"30.3 µM, […]",-3.756%
CC(C)C1SCC(=O)Nc2c1cnn2-c1ccc(Cl)cc1 (centres undefined),Percent Effect,"30 µM, 30.03 µM",16.61%
CC(C)N(C)S(=O)(=O)c1ccc2c(c1)CCN(C(=O)c1cscn1)C2,Percent Effect,"30 µM, 30.03 µM",-38.59%
CN1CC[C@H](N(C)Cc2ccccc2)C[C@H](O)C1,Percent Effect,"30.3 µM, […]",-4.232%
CN1CC[C@H](N(Cc2ccccc2)Cc2ccccc2)C[C@H](O)C1,Percent Effect,"30.3 µM, […]",67.88%
CN1CC[C@H](N(Cc2ccccc2)CC2CC2)C[C@H](O)C1,Percent Effect,"30.3 µM, […]",2.753%
O=C(O)C(F)(F)F.O=C(c1ccsc1)N1CCO[C@@H]2CN(Cc3ccco3)CC[C@@H]2C1,Percent Effect,"30.3 µM, […]",-78.45%
CNC(=O)CN1CCOCC12CCN(CCc1ccccc1)CC2.O=C(O)C(F)(F)F.O=C(O)C(F)(F)F,Percent Effect,"30 µM, 30.03 µM",40.27%
CC(C)(C)C(NCC(=O)N1CCNC(=O)C1)c1ccccc1 (centres undefined),Percent Effect,"30 µM, 30.03 µM",-32.1%
CCc1nc(NS(=O)(=O)c2cc(C)c(F)cc2Cl)no1,Percent Effect,"30.3 µM, […]",54.01%
CCc1nc(NS(=O)(=O)c2ccc(C)cc2Cl)no1,Percent Effect,"30 µM, 30.03 µM",33.48%
CCc1nc(NS(=O)(=O)c2ccc(F)cc2Cl)no1,Percent Effect,"30.3 µM, […]",-4.749%
CN(C)C(=O)c1cnc2n1CCN(Cc1ccc3c(c1)OCO3)C2.O=C(O)C(F)(F)F,Percent Effect,"30.3 µM, […]",-102%
CC(O)CN1CCC(CNCc2ccccc2OC(F)(F)F)CC1 (centres undefined),Percent Effect,"30 µM, 30.03 µM",-22.34%
CC(O)CN1CCC(CNCc2cccc(Br)c2)CC1 (centres undefined),Percent Effect,"30 µM, 30.03 µM",-7.469%
CC(O)CN1CCC(CNCc2cccc(C(F)(F)F)c2)CC1 (centres undefined),Percent Effect,"30.3 µM, […]",86.87%
CC(O)CN1CCC(CNCc2ccc(OC(F)(F)F)cc2)CC1 (centres undefined),Percent Effect,10 µM,63.69%
CC(O)CN1CCC(CNCc2cccc(Cl)c2)CC1 (centres undefined),Percent Effect,"30.3 µM, […]",36.81%
CC(O)CN1CCC(CNCc2cccc(OC(F)(F)F)c2)CC1 (centres undefined),Percent Effect,10 µM,16.76%
